Mdm2-MdmX inh – human Mdm2/MdmX binding inhibition; inhibition, % at 8 µM; O15151+Q00987; AID 485346; SaOS-2 split-luciferase Mdm2/MdmX complementation, luminescence; hit rate 3% among 330,000;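 active = inhibition of at least 50% at 8 µM in the primary screen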
Target sequence (O15151 whole entry, looked up): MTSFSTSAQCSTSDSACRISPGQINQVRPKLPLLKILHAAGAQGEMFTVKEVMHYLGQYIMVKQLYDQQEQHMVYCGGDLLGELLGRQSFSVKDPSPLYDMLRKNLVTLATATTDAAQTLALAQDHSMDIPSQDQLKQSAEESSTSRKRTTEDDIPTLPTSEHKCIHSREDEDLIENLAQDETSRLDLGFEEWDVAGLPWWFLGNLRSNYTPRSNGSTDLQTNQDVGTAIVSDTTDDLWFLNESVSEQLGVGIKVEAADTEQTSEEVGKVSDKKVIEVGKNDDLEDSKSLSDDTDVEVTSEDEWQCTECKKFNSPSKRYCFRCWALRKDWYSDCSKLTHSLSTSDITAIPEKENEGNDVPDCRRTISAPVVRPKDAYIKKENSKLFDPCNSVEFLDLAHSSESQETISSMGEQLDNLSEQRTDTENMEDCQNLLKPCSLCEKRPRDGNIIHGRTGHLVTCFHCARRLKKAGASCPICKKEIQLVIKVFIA
Target sequence (Q00987 whole entry, looked up): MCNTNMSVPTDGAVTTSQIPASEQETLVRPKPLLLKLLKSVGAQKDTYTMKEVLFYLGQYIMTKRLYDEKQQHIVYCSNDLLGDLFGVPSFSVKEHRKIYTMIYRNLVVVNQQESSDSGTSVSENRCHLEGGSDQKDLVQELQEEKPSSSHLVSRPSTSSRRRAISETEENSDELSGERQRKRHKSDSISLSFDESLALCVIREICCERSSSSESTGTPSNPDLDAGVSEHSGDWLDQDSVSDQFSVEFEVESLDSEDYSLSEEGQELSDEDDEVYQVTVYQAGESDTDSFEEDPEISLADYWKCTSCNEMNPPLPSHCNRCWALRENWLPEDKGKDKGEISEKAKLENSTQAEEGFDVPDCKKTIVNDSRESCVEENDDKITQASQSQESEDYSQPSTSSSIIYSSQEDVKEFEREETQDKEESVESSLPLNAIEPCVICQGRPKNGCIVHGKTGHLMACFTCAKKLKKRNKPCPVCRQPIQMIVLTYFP
Peg3 promoter – inhibitors of Peg3 promoter | hit rate 1.7% among 360,000 | inhibition, % at 20 µM | HeLa PEG-Prom luciferase reporter, luminescence, overnight;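 active = inhibition of at least 50% at 20 µM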
CF NFkB inh – blocks PAF-induced NF-kB reporter in cystic fibrosis cells. KKLEB NF-kB-GFP reporter, GFP fluorescence overnight. inhibition, % at 5 µM. hit rate 0.86% among 360,000;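 active = at least 50% inhibition at 5 µM, scaled per plate between neutral and stimulator controls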;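 also: PAF is a Pseudomonas aeruginosa culture filtrate used as stimulus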
HIF-2a inh – HIF-2a inhibition; 786-0 RCC cells HIF-2a reporter, luciferase luminescence, overnight; AID 624352; hit rate 0.72% among 360,000; inhibition, % at 18.8 µM;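 active = inhibition of the luminescence signal of 40% or more relative to plate controls, in a single-dose primary screen at 18.75 µM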
KKLEB cytotox – counter-screen for CF NF-kB inhibitors: cytotoxicity; hit rate 0.36% among 360,000; AID 602141; KKLEB CF airway cells viability, ATPlite luminescence, overnight; hits give low values; cells stimulated with P. aeruginosa culture filtrate; activity change (cytotoxicity), % at 5 µM;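 active = corrected activity change at or below -50% at 5 µM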
ABHD5 PLIN5 PPI – blocks binding of human ABHD5 to perilipin-5 | inhibition, % at 4 µM | Q00G26+Q8WTS1 | Split G. princeps luciferase complementation, luminescence, 4 h | hit rate 0.78% among 360,000;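 active = inhibition above the mean inhibition across every tested compound plus 3 SD, cut at about 22% in these data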
Mdm2-MdmX conf – confirmation of human Mdm2/MdmX interaction inhibitors; inhibition, % at 8 µM; Mdm2-MdmX binding, luminescent assay; AID 489028; hit rate 55% among 10,000; shares compounds with Mdm2-MdmX inh; in the data active = inhibition above about 40%
FLuc counter – full-length luciferase inhibition in Mdm2/MdmX counter-screen | shares compounds with Mdm2-MdmX inh | SaOS-2 full-length luciferase counterscreen, luminescence | inhibition, % at 8 µM | hit rate 77% among 6,200 | AID 504607;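 active = mean inhibition at 8 µM reaching about 37%, which flags the compound as non-specific, limit read from the data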;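 also: p53-null SaOS-2 cells with luciferase driven by a doxycycline-inducible promoter; compound on cells about two nights before reading with doxycycline added after day one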
Each line names hits and unclear results; the compound was inactive in the other large screens (follow-up assays come after a bar, where shown). Hits are enriched below; roughly 4.6% of the tested compounds scored in any of these assays.

CCc1ccc(-c2nc(CN3CCC(C(=O)N4CCN(c5ccccc5)CC4)CC3)c(C)o2)cc1	Mdm2-MdmX inh 53, Peg3 promoter 88 | Mdm2-MdmX conf 40 | FLuc counter 86
CCN(CCNC(=O)C1CCN(Cc2nc(-c3cccc(Cl)c3)oc2C)CC1)c1ccccc1	Mdm2-MdmX inh 52 | Mdm2-MdmX conf 51 | FLuc counter 61
O=C(CCCN1C(=O)/C(=C/c2cccc(Br)c2)SC1=S)Nc1ccccn1	Mdm2-MdmX inh 69, Peg3 promoter 62, HIF-2a inh 66 | Mdm2-MdmX conf 84 | FLuc counter inactive
O=C(NCCCNC(=O)c1cc(Cl)ccc1Cl)c1ccco1	none
COC(=O)C1(C(=O)OC)C[C@H](/C=C/c2ccccc2)N(Cc2ccccc2OC)[C@@H]1c1ccccc1	none (no result: Mdm2-MdmX inh, Peg3 promoter, CF NFkB inh, KKLEB cytotox)
CC(C)(C)c1ccc(/C=N/Nc2cccc(C(=O)O)c2)cc1	Mdm2-MdmX inh 70 | Mdm2-MdmX conf 61 | FLuc counter 116
Cc1ccc(-n2c(=O)[nH]c3cc(C(=O)NC4CCN(Cc5ccccc5)CC4)ccc3c2=O)cc1	Mdm2-MdmX inh 87 | Mdm2-MdmX conf inactive
CCN(CC)c1ccc(-c2nn3c(-c4ccccc4OC)nnc3s2)cc1	Mdm2-MdmX inh 76, CF NFkB inh 53 | Mdm2-MdmX conf 65 | FLuc counter 73
CCOC(=O)c1ccc(NS(=O)(=O)c2c(C)nc3sccn3c2=O)cc1	none
O=C(CSc1n[nH]c(-c2ccncc2)n1)Nc1ccc(Cl)c(Cl)c1	none
Cn1c(=O)n(C)c2cc(NC(=O)CSc3nnc(-c4ccccc4O)n3-c3ccccc3)ccc21	Mdm2-MdmX inh 58 | Mdm2-MdmX conf inactive
Cc1ccc(CC(NC(=O)C2CCCCC2)C(=O)O)cc1 (configuration not stated)	none
O=C1C=C(N2CCOCC2)c2ccccc2C1=O	Mdm2-MdmX inh 74, Peg3 promoter 101, CF NFkB inh 85, KKLEB cytotox -76 | Mdm2-MdmX conf inactive
COc1ccccc1-c1oc2ccccc2c1C#CC1(N)CCCCC1	Mdm2-MdmX inh 74, Peg3 promoter 72 | Mdm2-MdmX conf inactive
CCc1ccc(CC2S/C(=C(\C#N)C(C)=O)NC2=O)cc1 (configuration not stated)	Mdm2-MdmX inh 61 | Mdm2-MdmX conf 74 | FLuc counter 70
CN1CCN(Cc2c(C(=O)N/N=C/c3cccc(Br)c3)nnn2-c2nonc2N)CC1	Mdm2-MdmX inh 84 | Mdm2-MdmX conf inactive
Cc1ccc(/C=C/c2ccc(N(C)C)cc2)[n+](C)c1	Mdm2-MdmX inh 74 | Mdm2-MdmX conf inactive
COc1ccc(S(=O)(=O)NNC(=O)C2COc3ccccc3O2)cc1[N+](=O)[O-] (configuration not stated)	none
CCCCn1nnnc1C(c1cc2ccccc2o1)N(C)CCc1ccccc1 (configuration not stated)	none (no result: Mdm2-MdmX inh, Peg3 promoter, CF NFkB inh, KKLEB cytotox)
O=C(Nc1nc2ccc(F)cc2s1)c1ccccn1	Mdm2-MdmX inh 93 (no result: Peg3 promoter, CF NFkB inh, HIF-2a inh, KKLEB cytotox, ABHD5 PLIN5 PPI) | Mdm2-MdmX conf 65 | FLuc counter 58
CN(C)C(=O)CCc1ccc2c3c([nH]c2c1)[C@]1(CCc2ccccc2)[C@@H](C(=O)N2CCCCC2)C[C@H](CC(=O)NCCCn2ccnc2)C(=O)N1CC3	none
Cc1cc(NC(=O)CSc2nc3cc(Cl)ccc3c(=O)n2C(C)C)no1	Mdm2-MdmX inh 56 | Mdm2-MdmX conf inactive
Cc1ccc(Sc2ncnc(N)c2[N+](=O)[O-])cc1	none
COc1cccc(C(=O)Nc2cccc(-c3nnc(-c4ccccc4)o3)c2)c1	none
Cn1c(=O)oc2cc(S(=O)(=O)Nc3ccc(F)cc3)ccc21	none
COc1cccc(-c2cccc3c2NC(=O)C3(C)Cc2ccccc2F)c1 (configuration not stated)	none (no result: Mdm2-MdmX inh)
COc1ccc(OC)c(NC(=O)c2cc(-c3cc(Cl)ccc3O)n[nH]2)c1	Mdm2-MdmX inh 88 | Mdm2-MdmX conf 75 | FLuc counter 42
CC1(C(=O)NCc2ccccc2)CN(S(C)(=O)=O)CC(=O)N1CCc1ccccc1F (configuration not stated)	none (no result: Mdm2-MdmX inh, Peg3 promoter, CF NFkB inh, KKLEB cytotox)
Fc1ccc(Nc2nc(NCc3ccco3)c3ccccc3n2)cc1	Mdm2-MdmX inh 77 | Mdm2-MdmX conf inactive
Cc1ccc(S(=O)(=O)N(C)C[C@@H]2Oc3ccc(NC(=O)Cn4cnnn4)cc3C(=O)N([C@@H](C)CO)C[C@H]2C)cc1	none
NC1(C#Cc2ccc3oc(=O)c(-n4cc(-c5ccsc5)nn4)cc3c2)CCCCC1	Mdm2-MdmX inh 94 | Mdm2-MdmX conf inactive
CCc1ccc(NC(=O)c2ccc3c(=O)n4c(nc3c2)CCCCC4)cc1	none
Cc1ccc(-n2c(SCC(=O)Nc3nccs3)nc3c(c2=O)SCC3)cc1	none
CC(C)(C)n1nnnc1C(c1ccc(C(F)(F)F)cc1)N(Cc1ccc(F)cc1)Cc1ccco1 (configuration not stated)	Mdm2-MdmX inh 90 | Mdm2-MdmX conf inactive
CC(C)(C)n1nnnc1C(c1ccc(C(F)(F)F)cc1)N(Cc1ccccc1)Cc1ccco1 (configuration not stated)	Mdm2-MdmX inh 77 | Mdm2-MdmX conf inactive
COc1cc(/C=C(\C#N)c2[nH]nc(N)c2C#N)cc(OC)c1O	Mdm2-MdmX inh 65 | Mdm2-MdmX conf inactive
CC(C)(C)N(NC(=O)Nc1ccc(Cl)c(Cl)c1)C(=O)c1ccccc1	Mdm2-MdmX inh 86.3, Peg3 promoter 61.0 | Mdm2-MdmX conf 66.5 | FLuc counter 42.6
Cc1ccc2[nH]cc(/C=C/c3cc[n+](C)cc3)c2c1	Mdm2-MdmX inh 72 | Mdm2-MdmX conf 61 | FLuc counter 57
O=C(Nc1ccc(Cc2ccncc2)cc1)c1cccc([N+](=O)[O-])c1	none
O=C(NCc1ccccc1CN1CCCC1)C1CCN(C(=O)c2ccc(F)cc2)CC1	none
O=C(COc1ccc2c(c1)OCO2)Nc1ccc2c(c1)oc1ccccc12	Mdm2-MdmX inh 50 | Mdm2-MdmX conf inactive
Cn1c(C(=O)NCCCN2CCOCC2)cc2c(=O)n(C)c3ccccc3c21	none
N=c1c2c(ncn1CCCO)Oc1c(ccc3ccccc13)C2c1ccccc1 (configuration not stated)	Mdm2-MdmX inh 62, Peg3 promoter 73 | Mdm2-MdmX conf inactive
CCN(Cc1ccccc1)C(=O)C1CCN(c2ncnc3c2nc2n3CCCCC2)CC1	none
Nc1c(C(=O)CSc2ncccn2)c(=O)[nH]c(=O)n1C1CC1	none
CC1(Cc2ccc(Cl)cc2)C(=O)Nc2ccc(-c3ccc(F)c(Cl)c3)cc21 (configuration not stated)	none (no result: Mdm2-MdmX inh)

Screening data from PubChem.
